# Source: the supplement of paper PMC13392028
# Over roughly 4,100 sequences, “RBNS R-value (6-mer enrichment in protein-bound RNA vs input library)” has its median near 0.99; the highest 2% begin near 1.4. The entries come from a sample that favours the highest values as a whole.
# Test system: PfIESI-1 RRM domain (Plasmodium falciparum ortholog aa 875-1232, GST fusion)
# Assay: RBNS R-value (6-mer enrichment in protein-bound RNA vs input library) (ratio); higher = stronger binding preference; the methods of the paper give 50 / 100 / 500 nM protein instead
# Experimental: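 RNA Bind-n-Seq: recombinant GST-tagged IESI-1 RRM domain was incubated at room temperature with a random 40-nt in vitro transcribed RNA library at 250, 500 or 1000 nM protein. Bound RNA was pulled down on glutathione beads and sequenced. R-value is the enrichment of each 6-mer in the bound RNA relative to the input library. Each 6-mer sits inside the random 40-mer context, not as an isolated oligo. Values are replicate 1 only.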
Sequence,RBNS R-value (protein concentration: 250 nM),RBNS R-value (protein concentration: 500 nM),RBNS R-value (protein concentration: 1000 nM)
UAUGCG,0.899,0.892,0.894
CUGAUG,2.47,2.58,1.97
GUAUCA,0.785,0.812,0.852
AGUGAU,1.55,1.73,1.44
GGAUUU,1.03,1.02,1.02
GGUACC,1.07,1,1.08
ACCUGG,1.19,1.11,1.17
GUCUUA,0.784,0.786,0.826
UUUUGC,1.06,1.04,1.02
GAUGGC,1.85,1.82,1.48
AUUGAG,1.07,1.1,1.04
GCGAUC,0.968,0.948,1.02
UUGGGU,0.975,0.933,0.982
AAAGAU,1.06,1.19,1.11
CCAUCU,0.967,0.915,0.956
UGAUCA,1.2,1.26,1.17
UUCAUC,0.934,0.912,0.924
GCUGAG,1.09,1.07,1.1
GAUUCU,1.53,1.6,1.33
AGCUGU,0.94,0.939,0.951
GACGAG,1.12,1.13,1.11
CCAACU,0.966,0.921,0.933
UUGAUA,1.72,1.92,1.6
AAAGCU,0.98,1.05,1.03

Sequence,RBNS R-value (protein concentration: 250 nM),RBNS R-value (protein concentration: 500 nM),RBNS R-value (protein concentration: 1000 nM)
AUAUAC,0.837,0.813,0.766
GAUGAU,2.43,2.58,1.9
ACGAUC,0.952,0.918,0.959
AGUAAA,0.862,1.01,0.909
CCAUGA,1.4,1.43,1.27
UGAUUA,2.21,2.58,1.94
CGGUCA,0.933,0.898,0.979
AGAUGA,1.49,1.55,1.34
GUGAAA,1.01,1.12,1.09
CGAUUC,1.25,1.25,1.2
AUUCUU,1.04,1.06,1.02
CUCUCU,0.881,0.796,0.867
CAUGUU,0.853,0.856,0.878
AGAUAA,0.975,1.11,1.02
UCUGAU,1.88,1.98,1.58
UGACCG,1.04,1.02,1.07
UUUUUG,1.18,1.26,1.16
GCCUGG,1.12,1.05,1.15
UACCGA,1.01,0.978,0.96
AUGUAG,0.952,1.04,0.956
AUGAUU,2.75,3,2.19
UAAAAC,0.916,1.05,0.979
GAUGAC,1.8,1.8,1.51
UCCGUC,0.938,0.878,0.944

Sequence,RBNS R-value (protein concentration: 250 nM),RBNS R-value (protein concentration: 500 nM),RBNS R-value (protein concentration: 1000 nM)
UCUGCG,0.996,0.968,1
GACACC,1.56,1.32,1.35
UUCGUU,0.853,0.817,0.9
GCCCUG,1.19,1.1,1.14
GAGAAU,1.43,1.5,1.37
CGCCCG,1.43,1.22,1.33
UGGAGC,1.03,1,1.02
AAUUUU,0.989,1.08,1.03
GGAUUG,1.02,1.02,1.02
CCGAGC,1.29,1.16,1.24
ACACCA,1.16,1.1,1.1
UACACG,0.894,0.857,0.867
UCUGAG,1.12,1.1,1.14
GAACUU,0.955,0.971,0.985
AUUCCA,1.24,1.23,1.22
CCUUGG,1.13,1.03,1.12
GAUUCG,1.43,1.44,1.31
GAGGCC,1.15,1.07,1.13
UAAAAA,0.951,1.17,1.05
AUGAGA,1.23,1.31,1.23
GCCAAA,1.06,1.08,1.1
UUCGAG,1.1,1.12,1.14
UGAUUC,2.44,2.61,1.97
CGUAAA,0.871,0.956,0.929

Sequence,RBNS R-value (protein concentration: 250 nM),RBNS R-value (protein concentration: 500 nM),RBNS R-value (protein concentration: 1000 nM)
AAAAAC,1.13,1.3,1.2
CUUUGG,0.959,0.914,0.962
GGUGAA,0.997,1.06,1.06
GAUUGA,1.61,1.69,1.43
UAGCUA,0.902,0.926,0.903
GAAAAA,1.29,1.48,1.37
CCAUGU,0.923,0.903,0.916
CUAACC,0.953,0.903,0.903
GUGCGC,0.961,0.907,0.975
GGUCUU,0.91,0.864,0.932
AGGAUU,1.04,1.06,1.06
CCGAUG,1.38,1.35,1.29
GAUCGU,0.85,0.817,0.886
UGAUGU,2.5,2.78,2.1
CGAUCC,1.08,1.01,1.06
UGGGUC,0.985,0.933,1.01
GAACUG,1.07,1.11,1.11
CGAUUG,1.28,1.27,1.2
CGAUCG,0.905,0.881,0.937
GUCGAG,0.954,0.931,0.991
UAAUGA,1.05,1.2,1.03
GAUGGU,1.18,1.23,1.13
CUUAGC,0.907,0.84,0.885
CUCAGG,1.03,1.04,1.09

Sequence,RBNS R-value (protein concentration: 250 nM),RBNS R-value (protein concentration: 500 nM),RBNS R-value (protein concentration: 1000 nM)
CGUUCA,0.9,0.886,0.924
GGCCCG,1.26,1.11,1.23
GCUUGU,0.92,0.92,0.939
UGAUCC,1.38,1.38,1.26
CACCCC,1.3,1.16,1.24
GAUUAA,1.24,1.42,1.2
GACUAA,0.913,0.983,0.945
UGCCCG,1.32,1.16,1.2
UGAGAC,1.16,1.17,1.15
GAUGUU,1.47,1.53,1.31
UUAGAA,0.943,1.05,0.999
CUCGUG,0.979,0.913,0.998
GUCUUC,0.908,0.868,0.954
CAUCAU,0.806,0.8,0.838
GCACCG,1.14,1.09,1.14
UAGAUG,1.1,1.17,1.07
AUCCUA,0.949,0.898,0.9
GGUCGG,0.934,0.838,0.968
AAAAAG,1.2,1.37,1.29
CCCAGU,1.09,1.03,1.06
CCAAAU,0.978,1.04,0.995
